Inconclusive results are not listed. Active and inactive are the calls of the source. Unless noted, calls follow the shape of the dose curve; as a rule, active = well fitted curve in either direction with a large enough effect (not every such curve was filed as active); inconclusive = small, poorly fitted or top-dose-only effect, or another doubt; inactive = flat fitted curve, though single readings scatter.
How the values were obtained:
[1] = molecular target: Lysosomal acid glucosylceramidase (Homo sapiens) (UniProt P04062); experiment: Glucocerebrosidase-p2 (AID 348; in the data active = potency below about 10 µM; also: potency is read from the fitted curve at half-maximal effect); details: purified GBA, blue fluorogenic substrate, 40 min
Sequence of Lysosomal acid glucosylceramidase (Homo sapiens) (P04062 whole entry, looked up): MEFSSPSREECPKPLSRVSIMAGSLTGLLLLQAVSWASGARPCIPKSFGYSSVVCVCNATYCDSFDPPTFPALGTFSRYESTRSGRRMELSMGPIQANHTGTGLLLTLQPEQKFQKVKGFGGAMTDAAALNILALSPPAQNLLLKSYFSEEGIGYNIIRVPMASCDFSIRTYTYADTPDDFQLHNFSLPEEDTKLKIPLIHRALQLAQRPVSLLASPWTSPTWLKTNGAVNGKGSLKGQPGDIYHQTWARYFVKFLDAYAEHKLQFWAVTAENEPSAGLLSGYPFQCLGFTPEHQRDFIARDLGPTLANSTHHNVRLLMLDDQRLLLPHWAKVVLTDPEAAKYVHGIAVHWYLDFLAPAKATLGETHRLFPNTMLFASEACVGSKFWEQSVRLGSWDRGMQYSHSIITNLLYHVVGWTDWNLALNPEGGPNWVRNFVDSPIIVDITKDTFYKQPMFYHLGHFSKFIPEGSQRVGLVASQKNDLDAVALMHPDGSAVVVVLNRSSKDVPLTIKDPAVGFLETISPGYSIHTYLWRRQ
Procedure, shortened: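 Compounds titrated from 0.6 nM upwards against 0.2 nM enzyme in pH 5.9 citric acid/KH2PO4, taurocholate, tween-20; blue fluorogenic substrate 80 uM, 40 min room temperature, stopped and read Ex 365/Em 440 for AC50.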

[2] = AP1 Signaling Pathway (AID 357); details: ME-180 AP-1-bla reporter, EGF-induced, beta-lactamase ratio, 5 h; at 7.69 µM (top of the series) unless noted;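 also: ME-180 reporter cells stimulated with EGF at its EC50 level; % is scaled to controls: 0 for no effect and ±100 for the full control effect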
Procedure, shortened: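 AP-1-bla ME-180 cells, Opti-MEM + 0.5% dialyzed FBS, plated overnight 37 °C. Cpd titration + EC50 EGF, 5 h 37 °C. CCF4 2.5 h RT; ex 405, em 460/530 ratio → %activity, AC50.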

[3] = molecular target: Cytochrome P450 1A2 (Homo sapiens) (UniProt P05177); experiment: p450-cyp1a2 (AID 410; calls by dose curve; also: potency is read from the fitted curve at half-maximal effect;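 as to activity change, negative = inhibition: -100% = full effect of reference inhibitor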); details: recombinant CYP1A2, luciferin-ME demethylation, luminescence; series mostly up to 11.4 µM
Sequence of Cytochrome P450 1A2 (Homo sapiens) (P05177 whole entry, looked up): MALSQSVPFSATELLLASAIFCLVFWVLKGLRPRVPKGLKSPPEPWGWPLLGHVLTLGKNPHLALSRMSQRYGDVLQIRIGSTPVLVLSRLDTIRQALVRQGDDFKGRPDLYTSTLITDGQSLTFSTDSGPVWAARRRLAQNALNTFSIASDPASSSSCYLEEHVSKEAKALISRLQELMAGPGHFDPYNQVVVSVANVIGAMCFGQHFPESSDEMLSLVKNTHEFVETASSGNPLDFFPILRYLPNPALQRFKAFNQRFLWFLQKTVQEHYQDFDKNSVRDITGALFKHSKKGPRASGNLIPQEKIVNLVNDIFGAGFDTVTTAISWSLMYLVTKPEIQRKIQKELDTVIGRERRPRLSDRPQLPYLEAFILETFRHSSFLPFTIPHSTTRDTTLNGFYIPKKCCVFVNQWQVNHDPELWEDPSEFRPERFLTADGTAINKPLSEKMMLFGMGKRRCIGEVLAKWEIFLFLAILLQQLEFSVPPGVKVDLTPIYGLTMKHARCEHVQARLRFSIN
Procedure, shortened: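 20nM CYP1A2 with 100uM Luciferin-ME (at Km) in 100mM KPO4; compound preincubated 10 min, NADPH regeneration added, 60 min at room temperature. Luciferin quantified by luminescence after detection reagent; normalized to 57 uM furafylline.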

[4] = Stat Signaling Pathway (AID 446); details: ME-180 SIE beta-lactamase reporter, IL-6 stimulated, 5 h; at 7.69 µM (top of the series) unless noted;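 also: ME-180 cervical cancer cells given 40 pM IL-6 alongside compound; SIE-controlled beta-lactamase reporter measured as 460/530 nm FRET emission ratio; % is scaled to controls: 0 for no effect and ±100 for the full control effect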
Procedure, shortened: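 Screening format detects activators and inhibitors alike: ME-180 SIE-bla cells stimulated at 40 pM IL-6 for 5 hrs with compound, then dual-emission beta-lactamase read at 405 nm excitation.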

[5] = molecular target: Glucocorticoid receptor (Homo sapiens) (UniProt P04150); experiment: GR-GFP Redistribution (AID 450;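 active = compounds whose dose series gives a full or clear partial fitted curve of increased nuclear translocation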; also: potency is read from the fitted curve at half-maximal effect); details: U2OS GR-GFP nuclear translocation, laser cytometry, 2 h
Sequence of Glucocorticoid receptor (Homo sapiens) (P04150 whole entry, looked up, the tested form may be a part): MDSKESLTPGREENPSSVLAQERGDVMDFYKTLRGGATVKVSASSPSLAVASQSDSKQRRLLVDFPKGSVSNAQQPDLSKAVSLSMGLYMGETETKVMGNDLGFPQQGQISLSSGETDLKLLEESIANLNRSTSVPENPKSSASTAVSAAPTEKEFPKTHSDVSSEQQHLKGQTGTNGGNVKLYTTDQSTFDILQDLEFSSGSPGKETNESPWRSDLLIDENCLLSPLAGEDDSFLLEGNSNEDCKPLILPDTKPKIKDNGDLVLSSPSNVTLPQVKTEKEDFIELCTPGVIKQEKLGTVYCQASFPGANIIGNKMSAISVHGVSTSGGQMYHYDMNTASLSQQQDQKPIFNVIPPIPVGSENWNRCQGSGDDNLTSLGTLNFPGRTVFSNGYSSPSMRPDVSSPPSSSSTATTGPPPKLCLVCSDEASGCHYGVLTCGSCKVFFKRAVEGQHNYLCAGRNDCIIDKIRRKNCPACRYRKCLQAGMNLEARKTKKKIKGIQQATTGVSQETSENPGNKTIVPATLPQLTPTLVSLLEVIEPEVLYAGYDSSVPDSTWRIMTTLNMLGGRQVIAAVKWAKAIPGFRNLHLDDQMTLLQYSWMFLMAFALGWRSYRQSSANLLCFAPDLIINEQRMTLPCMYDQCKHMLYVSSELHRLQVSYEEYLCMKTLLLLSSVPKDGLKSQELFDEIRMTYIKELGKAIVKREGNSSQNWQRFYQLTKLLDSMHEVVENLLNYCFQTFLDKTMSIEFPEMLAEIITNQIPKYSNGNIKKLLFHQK

[6] = molecular target: Glucocorticoid receptor (Homo sapiens) (UniProt P04150); experiment: GR-EFC Redistribution (AID 451; calls by dose curve; also: potency is read from the fitted curve at half-maximal effect); details: CHO-K1 GR-EFC translocation, beta-gal luminescence, 2 h
Procedure, shortened: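 CHO-K1 cells expressing nuclear EA and GR-ED fragments of b-gal; compounds titrated up to 46 uM final, 2 h at 37 C. GR nuclear translocation read as complemented b-gal luminescence after 1 h RT detection.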

[7] = molecular target: Mitogen-activated protein kinase 10 (Mus musculus) (UniProt Q61831); experiment: JNK3 AlphaScreen Assay (AID 530); details: JNK3 lysate, c-Jun phosphorylation; series mostly up to 11.4 µM;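 also: kinase came from lysate of stimulated human HepG2 cells; signal reports phosphorylation of biotinylated GST-cJun 1-79 at Ser73 with 10 µM ATP; % is scaled to controls: 0 for no effect and ±100 for the full control effect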
Procedure, shortened: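 Pre-activated (IL-1β/TNFα) JNK3 in HepG2 lysates phosphorylates biotin-GST-cJun(1-79), 10 uM ATP; anti-phospho-cJun(Ser73) AlphaScreen read at room temperature, pH 7.6 Tris buffer. Compounds pre-incubated 15 min as titrations.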

[8] = molecular target: 3',5'-cyclic-AMP phosphodiesterase 4B (Homo sapiens) (UniProt Q07343); experiment: qHTS Assay for Inhibitors of PDE-IV (AID 607; active = well fitted activation curve with a large enough effect in the main read-out, with a control signal flat, not every such curve was filed as active; also: % of control where 0% means no effect); details: HEK293 ACTOne CNG channel cells, membrane potential fluorescence; series mostly up to 22.9 µM
Sequence of 3',5'-cyclic-AMP phosphodiesterase 4B (Homo sapiens) (Q07343 whole entry, looked up): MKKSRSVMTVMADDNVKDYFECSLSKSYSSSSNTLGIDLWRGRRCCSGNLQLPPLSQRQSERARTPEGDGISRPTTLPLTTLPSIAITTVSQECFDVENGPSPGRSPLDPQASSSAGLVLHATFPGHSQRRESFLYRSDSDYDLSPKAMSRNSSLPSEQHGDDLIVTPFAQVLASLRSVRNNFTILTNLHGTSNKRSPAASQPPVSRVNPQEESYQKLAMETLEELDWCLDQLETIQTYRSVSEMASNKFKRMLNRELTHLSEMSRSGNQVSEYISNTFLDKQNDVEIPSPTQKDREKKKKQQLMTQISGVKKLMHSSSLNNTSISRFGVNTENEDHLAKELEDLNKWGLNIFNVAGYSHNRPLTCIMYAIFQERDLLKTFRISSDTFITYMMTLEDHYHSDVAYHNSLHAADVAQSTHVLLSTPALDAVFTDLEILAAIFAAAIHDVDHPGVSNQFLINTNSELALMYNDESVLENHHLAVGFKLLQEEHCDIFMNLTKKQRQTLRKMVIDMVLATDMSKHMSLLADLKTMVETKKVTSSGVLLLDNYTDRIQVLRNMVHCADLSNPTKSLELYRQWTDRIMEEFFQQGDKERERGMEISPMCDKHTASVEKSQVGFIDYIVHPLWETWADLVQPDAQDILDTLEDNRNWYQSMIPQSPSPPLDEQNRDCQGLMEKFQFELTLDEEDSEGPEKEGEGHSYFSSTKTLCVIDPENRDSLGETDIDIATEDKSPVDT
Procedure, shortened: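 The readout is membrane depolarisation from a cAMP-sensing CNG channel, detected with a potential dye at ex 535/em 590. Cells were HEK293-derived (endogenous PDE-IV) at 1000 cells/well, titrated up to 22.9 uM final.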

[9] = molecular target: Cytochrome P450 2D6 (Homo sapiens) (UniProt P10635); experiment: qHTS Assay for Inhibitors and Substrates of Cytochrome P450 2D6 (AID 891; active = well fitted curve in the direction sought with a large enough effect; an effect the other way counts as inactive or inconclusive; also: potency is read from the fitted curve at half-maximal effect; nearly all actives have a fitted effect of over 60% in size); details: recombinant CYP2D6, luciferin-ME EGE luminescence; series mostly up to 11.4 µM
Sequence of Cytochrome P450 2D6 (Homo sapiens) (P10635 whole entry, looked up): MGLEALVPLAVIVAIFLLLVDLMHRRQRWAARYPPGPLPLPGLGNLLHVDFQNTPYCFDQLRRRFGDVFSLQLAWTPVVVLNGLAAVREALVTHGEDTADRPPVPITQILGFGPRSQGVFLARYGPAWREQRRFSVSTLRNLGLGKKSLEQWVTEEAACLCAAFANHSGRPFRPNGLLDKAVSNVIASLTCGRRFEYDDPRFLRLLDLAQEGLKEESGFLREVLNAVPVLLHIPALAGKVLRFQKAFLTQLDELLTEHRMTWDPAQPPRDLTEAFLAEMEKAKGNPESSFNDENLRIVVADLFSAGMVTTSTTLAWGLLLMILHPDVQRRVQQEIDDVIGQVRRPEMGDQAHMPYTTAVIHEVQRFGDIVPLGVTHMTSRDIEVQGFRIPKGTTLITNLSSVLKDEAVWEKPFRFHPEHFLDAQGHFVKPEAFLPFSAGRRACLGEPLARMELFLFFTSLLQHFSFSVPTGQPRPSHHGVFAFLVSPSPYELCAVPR
Procedure, shortened: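 Human CYP2D6 (5 nM) with 30 uM Luciferin-ME EGE (at Km) in 100 mM KPO4, compound preincubated 10 min, then NADPH regeneration system for 60 min at room temperature. Luciferin read by luminescence; normalized to 1.43 uM quinidine.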

[10] = molecular target: Cytochrome P450 2C19 (Homo sapiens) (UniProt P33261); experiment: qHTS Assay for Inhibitors and Substrates of Cytochrome P450 2C19 (AID 899; active = well fitted curve in the direction sought with a large enough effect; an effect the other way counts as inactive or inconclusive; also: nearly all actives have a fitted effect of over 60% in size; also: potency is read from the fitted curve at half-maximal effect; as to activity, negative = inhibition: % is scaled to controls: 0 for no effect and ±100 for the full control effect); details: recombinant CYP2C19, luciferin-H EGE luminescence; series mostly up to 11.4 µM
Sequence of Cytochrome P450 2C19 (Homo sapiens) (P33261 whole entry, looked up): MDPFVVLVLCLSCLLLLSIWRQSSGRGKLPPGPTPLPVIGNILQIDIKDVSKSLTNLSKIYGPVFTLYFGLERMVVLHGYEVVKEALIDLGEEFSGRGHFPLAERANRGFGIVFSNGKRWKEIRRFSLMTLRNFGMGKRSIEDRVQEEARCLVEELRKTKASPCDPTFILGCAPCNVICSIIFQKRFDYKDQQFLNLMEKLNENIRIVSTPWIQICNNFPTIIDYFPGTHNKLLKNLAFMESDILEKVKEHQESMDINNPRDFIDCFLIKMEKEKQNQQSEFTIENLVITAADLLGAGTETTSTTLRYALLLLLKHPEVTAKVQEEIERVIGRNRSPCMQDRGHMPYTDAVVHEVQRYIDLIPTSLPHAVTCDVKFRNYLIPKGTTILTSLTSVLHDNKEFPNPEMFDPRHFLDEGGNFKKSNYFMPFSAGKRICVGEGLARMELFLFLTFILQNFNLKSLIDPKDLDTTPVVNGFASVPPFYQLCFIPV
Procedure, shortened: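 5 nM human CYP2C19 with 10uM Luciferin-H EGE (at KM) in 50mM KPO4, compound preincubated 10 min at 37C, then NADPH regeneration for 60 min at 37C. Luciferin read by luminescence after detection reagent; normalized to 57uM ketoconazole as full inhibition.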

[11] = molecular target: Cytochrome P450 3A4 (Homo sapiens) (UniProt P08684); experiment: qHTS Assay for Inhibitors and Substrates of Cytochrome P450 3A4 (AID 884; active = well fitted curve in the direction sought with a large enough effect; an effect the other way counts as inactive or inconclusive; also: potency is read from the fitted curve at half-maximal effect; nearly all actives have a fitted effect of over 50% in size); details: recombinant CYP3A4, Luciferin-PPXE luminescence; series mostly up to 57.1 µM
Sequence of Cytochrome P450 3A4 (Homo sapiens) (P08684 whole entry, looked up): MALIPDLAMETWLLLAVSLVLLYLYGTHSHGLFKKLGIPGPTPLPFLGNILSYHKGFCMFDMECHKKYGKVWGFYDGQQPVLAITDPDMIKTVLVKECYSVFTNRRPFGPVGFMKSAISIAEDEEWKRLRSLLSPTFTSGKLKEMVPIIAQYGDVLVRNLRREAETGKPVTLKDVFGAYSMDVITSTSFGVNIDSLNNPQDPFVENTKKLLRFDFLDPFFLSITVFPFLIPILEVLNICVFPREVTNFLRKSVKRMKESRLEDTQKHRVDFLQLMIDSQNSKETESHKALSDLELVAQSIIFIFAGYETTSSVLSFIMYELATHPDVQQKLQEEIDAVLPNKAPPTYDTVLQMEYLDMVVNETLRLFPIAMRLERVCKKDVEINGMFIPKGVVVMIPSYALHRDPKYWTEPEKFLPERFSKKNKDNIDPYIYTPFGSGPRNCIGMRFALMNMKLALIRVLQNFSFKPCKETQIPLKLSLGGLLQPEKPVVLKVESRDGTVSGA
Procedure, shortened: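 20 nM human CYP3A4 with 25 uM Luciferin-PPXE (at KM) in 200 mM KPO4, preincubated 10 min with compound; NADPH regeneration started a 60 min RT reaction. Luciferin detected by luminescence, normalized to 57 uM ketoconazole as full inhibition.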

[12] = molecular target: Cytochrome P450 3A4 (Homo sapiens) (UniProt P08684); experiment: qHTS Assay for Activators of Cytochrome P450 3A4 (AID 885; active = well fitted curve in the direction sought with a large enough effect; an effect the other way counts as inactive or inconclusive; also: nearly all actives have a fitted effect of over 65% in size); details: recombinant CYP3A4, Luciferin-PPXE luminescence, 60 min; series mostly up to 11.4 µM
Procedure, shortened: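 Steps: enzyme/substrate mix dispensed; compound added, 10 min RT; NADPH regeneration solution added, 60 min RT; luciferin detection buffer stops reaction; 20 min later luminescence measured.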

[13] = qHTS Assay for Identification of Small Molecule Agonists for Hypoxia Response Element Signaling Pathway (AID 914; active = well fitted activation curve with a large enough effect in the signal ratio, with a control signal flat, not every such curve was filed as active; the % refers to the signal ratio; also: % of control where 0% means no effect); details: ME-180 (cervical carcinoma) HRE-bla reporter, beta-lactamase ratio, CoCl2, 17 h; activation: hits give high values
Procedure, shortened: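 A beta-lactamase reporter under hypoxia response element control in ME-180 cells served as the system. Compound titrations plus EC50 CoCl2 ran 17 h at 37 degrees Celsius; AC50 values were fitted from %Activity.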

[14] = molecular target: Cytochrome P450 2C9 (Homo sapiens) (UniProt P11712); experiment: qHTS Assay for Inhibitors and Substrates of Cytochrome P450 2C9 (AID 883; active = well fitted curve in the direction sought with a large enough effect; an effect the other way counts as inactive or inconclusive; also: potency is read from the fitted curve at half-maximal effect; nearly all actives have a fitted effect of over 60% in size); details: recombinant CYP2C9, luciferin-H luminescence, 60 min; series mostly up to 11.4 µM
Sequence of Cytochrome P450 2C9 (Homo sapiens) (P11712 whole entry, looked up): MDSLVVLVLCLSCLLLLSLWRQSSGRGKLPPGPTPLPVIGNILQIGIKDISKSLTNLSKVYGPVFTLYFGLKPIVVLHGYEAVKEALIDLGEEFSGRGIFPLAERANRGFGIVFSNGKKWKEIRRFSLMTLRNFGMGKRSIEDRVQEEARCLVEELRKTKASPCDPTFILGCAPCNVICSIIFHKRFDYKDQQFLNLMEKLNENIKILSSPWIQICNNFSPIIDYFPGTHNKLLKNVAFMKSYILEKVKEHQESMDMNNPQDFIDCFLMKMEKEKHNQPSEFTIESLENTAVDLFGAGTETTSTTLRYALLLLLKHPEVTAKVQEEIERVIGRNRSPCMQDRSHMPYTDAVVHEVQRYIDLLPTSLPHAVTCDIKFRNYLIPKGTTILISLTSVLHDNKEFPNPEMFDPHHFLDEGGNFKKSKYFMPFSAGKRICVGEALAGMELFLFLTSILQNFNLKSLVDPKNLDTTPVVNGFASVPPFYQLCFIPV
Procedure, shortened: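 Human CYP2C9 (10nM) with Luciferin-H at 100uM (its KM) in 25mM KPO4; compound preincubated 10 min at 37C, then NADPH regeneration for 60 min at 37C. Luciferin read by luminescence after detection reagent; normalized to 57uM sulphaphenazole as full inhibition.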

Cc1ccc2ccccc2c1CSc1nc(N)nc2c1ncn2CC(C)C
active: Potency [9] 3.98 µM | Potency [10] 3.98 µM
inactive: Potency [1] > 11.4 µM | activity change, negative = inhibition [2] -11.7% | activity change, negative = inhibition [3] -20.8% [at 2.29 µM] | activity, negative = inhibition [4] -19.8% | Potency [5] > 46 µM | Potency [6] > 9.22 µM | Potency [7] | Potency [8]

Clc1ccccc1NN(Cc1ccccn1)c1ccccc1Cl
inactive: Potency [1] > 11.4 µM | activity change, negative = inhibition [2] -10% | activity change, negative = inhibition [3] -22.4% [at 2.29 µM] | activity, negative = inhibition [4] -11% | Potency [5] > 46 µM | Potency [6] > 9.22 µM | Potency [7] | Potency [8]
active: Potency [10] 3.98 µM

c1ccc2c(c1)-c1ccccc1C2N1CC2CCC(CC2)C1
active: Potency [3] 0.501 µM
inactive: Potency [1] > 11.4 µM | activity change, negative = inhibition [2] 22.5% | activity, negative = inhibition [4] 17.6% | Potency [5] > 46 µM | Potency [6] > 9.22 µM | Potency [8]

CN(C)c1ccc(-c2nc(Nc3ccncc3)c3ccccc3n2)cc1
active: Potency [1] 3.67 µM | Potency [3] 0.501 µM | Potency [11] 7.94 µM
inactive: activity change, negative = inhibition [2] -10.7% | activity, negative = inhibition [4] -28.2% | Potency [5] > 46 µM | Potency [6] > 46 µM | Potency [8] | Potency [12]

CC1(C)N=C(N)N=C(N)N1c1cccc(CSc2ccccc2)c1
active: Potency [9] 0.251 µM
inactive: Potency [1] > 11.4 µM | activity change, negative = inhibition [2] -4.06% | activity change, negative = inhibition [3] -17.2% [at 2.29 µM] | activity, negative = inhibition [4] 2.13% | Potency [5] > 46 µM | Potency [6] > 9.22 µM | Potency [7] | Potency [8]

CC(=O)O[C@H]1CC[C@@]2(C)C(=CC[C@@H]3[C@H]4CC[C@@H]([C@H](C)C(=O)O)[C@]4(C)CC[C@H]32)C1
inactive: Potency [1] > 11.4 µM | activity change, negative = inhibition [2] -2.09% | activity, negative = inhibition [4] 9.87% | Potency [5] > 46 µM | Potency [6] > 9.22 µM | Potency [7] | Potency [8] | activation [13] 1.23%
active: Potency [3] 3.16 µM

Clc1ccc2c(NC3CCC(N4CCCCC4)CC3)ccnc2c1 (centres undefined)
inactive: Potency [1] > 11.4 µM | activity change, negative = inhibition [2] -12.3% | activity change, negative = inhibition [3] -15.7% [at 2.29 µM] | activity, negative = inhibition [4] 3.71% | Potency [5] > 46 µM | Potency [6] > 9.22 µM | Potency [8] | Potency [10]

NC(N)=N[C@@H]1C(O)[C@H](N=C(N)N)[C@@H](O)C(O)[C@H]1O (some centres undefined)
inactive: Potency [1] > 11.4 µM | activity change, negative = inhibition [2] -5.59% | activity change, negative = inhibition [3] -4.9% [at 2.29 µM] | activity, negative = inhibition [4] -0.855% | Potency [5] > 46 µM | Potency [7] | Potency [8]

c1ccc(SCCc2ccncc2)cc1
inactive: Potency [1] > 11.4 µM | activity change, negative = inhibition [2] 9.37% | activity, negative = inhibition [4] -2.72% | Potency [5] > 46 µM | Potency [6] > 9.22 µM | Potency [8] | Potency [12]
active: Potency [3] 0.2 µM | Potency [14] 1.26 µM | Potency [11] 2.51 µM | Potency [9] 1.26 µM | Potency [10] 0.794 µM

CN(C)S(=O)(=O)c1ccc(Nc2ccc(O)c3c2C(=O)c2c([N+](=O)[O-])ccc(O)c2C3=O)cc1
active: Potency [3] 0.126 µM
inactive: Potency [1] > 11.4 µM | activity change, negative = inhibition [2] -13.4% | activity, negative = inhibition [4] 23.6% | Potency [5] > 46 µM | Potency [6] > 9.22 µM | Potency [8] | Potency [12]

CC1CCN(CC(=O)N2c3ccccc3Sc3cc4ccccc4cc32)CC1
active: Potency [3] 3.98 µM | Potency [11] 3.98 µM | Potency [9] 3.98 µM | Potency [10] 3.16 µM
inactive: Potency [1] > 11.4 µM | activity change, negative = inhibition [2] 28.3% | activity, negative = inhibition [4] 9.28% | Potency [5] > 46 µM | Potency [6] > 9.22 µM | Potency [7] | Potency [12]

Oc1ccc2ccccc2c1Cc1c(O)ccc2ccccc12
inactive: Potency [1] > 11.4 µM | activity change, negative = inhibition [2] 0.512% | activity, negative = inhibition [4] -5.79% | Potency [5] > 46 µM | Potency [7] | Potency [8]
active: Potency [3] 3.98 µM | Potency [14] 2 µM | Potency [10] 0.316 µM

CCN(Cc1cc(Cl)cc(C)c1O)Cc1c(O)ccc2ccccc12
inactive: Potency [1] > 11.4 µM | activity change, negative = inhibition [2] -8.15% | activity, negative = inhibition [4] 1.25% | Potency [5] > 46 µM | Potency [6] > 9.22 µM | Potency [7] | Potency [8]
active: Potency [3] 1 µM | Potency [9] 1.26 µM

Cc1nc2cnc(Oc3ccccc3)nc2n(CCc2ccccc2)c1=O
inactive: Potency [1] > 11.4 µM | activity change, negative = inhibition [2] 17.9% | activity, negative = inhibition [4] -2.9% | Potency [5] > 9.22 µM | Potency [6] > 46 µM | Potency [7] | Potency [12]
active: Potency [3] 3.16 µM

CC1(C)N=C(N)N=C(N)N1c1cccc(OCc2cccc([N+](=O)[O-])c2)c1
inactive: Potency [1] > 11.4 µM | activity change, negative = inhibition [2] -5.25% | activity, negative = inhibition [4] -5.32% | Potency [5] > 46 µM | Potency [6] > 9.22 µM | Potency [7] | Potency [8] | activation [13] 5.31%
active: Potency [3] 5.01 µM

From PubChem BioAssay (NCATS)
